Experimental data published in PubChem BioAssay (NCATS).
Several values for one entry are separate records, joined by “and”; a condition that tells them apart may be missing. Equal values may be shown once. Records with an inconclusive call do not appear. More than one record can exist for a structure, and the calls need not agree. Activity calls are given as the source filed them. The call rests on the fitted dose curve; in most records, active means well fitted inhibition curve with a large enough effect; inconclusive means small, poorly fitted or top-dose-only effect; inactive means flat fitted curve, though single readings scatter.

Key:
JCK = assay: qHTS profiling for inhibitors of Plasmodium falciparum proliferation (AID 504749); further: potency means the concentration at half of the fitted maximal effect; details: P. falciparum in erythrocytes, SYBR Green DNA, 72 h; series mostly up to 28.7 µM
Method in brief: (§1)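 Infected RBCs, 0.3% parasitemia/2.5% Hct final; cpd 72 h, 37 C, 5% CO2; lysis buffer with saponin/triton/SYBR Green I, o/n RT dark; FI 485/535; norm. to artemisinin (0.29 uM) and DMSO.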

N140 = assay: as above; details: P. falciparum in erythrocytes, SYBR Green DNA, 72 h; series mostly up to 28.7 µM
Method in brief: as §1

P93_24 = assay: as above; details: P. falciparum in erythrocytes, SYBR Green DNA, 72 h; series mostly up to 28.7 µM
Method in brief: as §1

P94_40 = assay: as above; details: P. falciparum in erythrocytes, SYBR Green DNA, 72 h; series mostly up to 28.7 µM
Method in brief: as §1

PAD = assay: as above; details: P. falciparum in erythrocytes, SYBR Green DNA, 72 h; series mostly up to 28.7 µM
Method in brief: as §1

PC15 = assay: as above; details: P. falciparum in erythrocytes, SYBR Green DNA, 72 h; series mostly up to 28.7 µM
Method in brief: as §1

PC26 = assay: as above; details: P. falciparum in erythrocytes, SYBR Green DNA, 72 h; series mostly up to 28.7 µM
Method in brief: as §1

PC49 = assay: as above; details: P. falciparum in erythrocytes, SYBR Green DNA, 72 h; series mostly up to 28.7 µM
Method in brief: as §1

SC27B = assay: as above; details: P. falciparum in erythrocytes, SYBR Green DNA, 72 h; series mostly up to 28.7 µM
Method in brief: as §1

TAB109 = assay: as above; details: P. falciparum in erythrocytes, SYBR Green DNA, 72 h; series mostly up to 28.7 µM
Method in brief: as §1

TAB113 = assay: as above; details: P. falciparum in erythrocytes, SYBR Green DNA, 72 h; series mostly up to 28.7 µM
Method in brief: as §1

TAB165 = assay: as above; details: P. falciparum in erythrocytes, SYBR Green DNA, 72 h; series mostly up to 28.7 µM
Method in brief: as §1

W2 = assay: as above; details: P. falciparum in erythrocytes, SYBR Green DNA, 72 h; series mostly up to 28.7 µM
Method in brief: as §1

CRL-7250 = normal cell line; assay: Cytotoxic Profiling of Annotated Libraries Using Quantitative High-Throughput Screening (AID 1296008); details: Five cell lines viability, CellTiter-Glo ATP luminescence, 48-72 h; max response: stronger effect = lower value; further: potency means the concentration at half of the fitted maximal effect; on max response: on the % scale 0 is the no-effect control and ±100 the full control effect
Method in brief: (§2)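 Cytotoxicity was measured as CellTiter-Glo ATP luminescence, read after 10 min at room temperature. Compound treatment of the cells lasted 48 or 72 hr at 37 degrees Celsius in a qHTS format.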

HEK293 = assay: as above; details: Five cell lines viability, CellTiter-Glo ATP luminescence, 48-72 h; max response: stronger effect = lower value
Method in brief: as §2

HaCat [1] = assay: as above; details: Five cell lines viability, CellTiter-Glo ATP luminescence, 48-72 h; max response: stronger effect = lower value
Method in brief: as §2

KB-3-1 = assay: as above; details: Five cell lines viability, CellTiter-Glo ATP luminescence, 48-72 h; max response: stronger effect = lower value
Method in brief: as §2

NIH3T3 = assay: as above; details: Five cell lines viability, CellTiter-Glo ATP luminescence, 48-72 h; max response: stronger effect = lower value
Method in brief: as §2

HACAT [2] = assay: qHTS assay to identify novel small-molecules to repurpose for Merkel cell carcinoma treatment (AID 1296009); details: MCC and control cell lines, CellTiter-Glo viability, 72 h; at 44.8 µM (top of the series) unless noted
Method in brief: (§3)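 72 hr, 37 degree celsius; NPC 8-pt / MIPE 11-pt dose response; compound pinned in DMSO; CellTiter-Glo, 10 min RT, luminescence; normalized to no-cell and DMSO controls.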

HEK293T = assay: as above; details: MCC and control cell lines, CellTiter-Glo viability, 72 h; at 44.8 µM (top of the series) unless noted
Method in brief: as §3
Further: nearly all actives have a fitted effect of over 60% in size.

N[C@H](Cc1c[nH]c2ccccc12)C(=O)O
inactive: Potency (JCK) | Potency (N140) | Potency (P93_24) | Potency (P94_40) | Potency (PAD) | Potency (PC15) | Potency (PC26) | Potency (PC49) | Potency (SC27B) | Potency (TAB109) | Potency (TAB113) | Potency (TAB165) | Potency (W2) | max response (CRL-7250) -25% | outcome (HEK293) | outcome (HaCat [1]) | max response (KB-3-1) 5.87% | max response (NIH3T3) 3.07% | outcome (HACAT [2]) | outcome (HEK293T)

C[C@H](O)C(=O)Nc1c(I)c(C(=O)NC(CO)CO)c(I)c(C(=O)NC(CO)CO)c1I
inactive: Potency (JCK) | Potency (N140) | Potency (P93_24) | Potency (P94_40) | Potency (PAD) | Potency (PC15) | Potency (PC26) | Potency (PC49) | Potency (SC27B) | Potency (TAB109) | Potency (TAB113) | Potency (TAB165) | Potency (W2) | outcome (CRL-7250) | max response (HEK293) -5.81% | outcome (HaCat [1]) | max response (KB-3-1) 3.55% | max response (NIH3T3) -5.03% | outcome (HACAT [2])

COc1cccc2c1C(=O)c1c(O)c3c(c(O)c1C2=O)C[C@@](O)(C(=O)CO)C[C@@H]3O[C@H]1C[C@H](N)[C@H](O)[C@H](C)O1
inactive: max response (KB-3-1) -13.1%
active: Potency (CRL-7250) 1.33 µM | Potency (HEK293) 266 nM | Potency (HaCat [1]) 0.944 µM | Potency (NIH3T3) 150 nM

CN1CCC[C@@H]1c1cccnc1
inactive: Potency (JCK) | Potency (N140) | Potency (P93_24) | Potency (P94_40) | Potency (PAD) | Potency (PC15) | Potency (PC26) | Potency (PC49) | Potency (SC27B) | Potency (TAB109) | Potency (TAB113) | Potency (TAB165) | Potency (W2) | max response (CRL-7250) -7.79% | max response (HEK293) -4.75% | outcome (HaCat [1]) | max response (KB-3-1) -0.673% | max response (NIH3T3) 0.585% | outcome (HACAT [2])

CC(C)n1nc(-c2cc3cc(O)ccc3[nH]2)c2c(N)ncnc21
active: Potency (CRL-7250) 376 nM and 461 nM | Potency (HEK293) 1.33 µM and 1.46 µM | Potency (HaCat [1]) 23.1 µM | Potency (KB-3-1) 1.3 µM | Potency (NIH3T3) 2.37 µM and 1.16 µM

Cc1cc2c(cc1CC(=O)c1sccc1S(=O)(=O)Nc1onc(C)c1Cl)OCO2
inactive: max response (CRL-7250) -5.35% and 2.32% | outcome (HEK293) | max response (HaCat [1]) -2.94% | outcome (HaCat [1]) | max response (KB-3-1) 9.67% | max response (NIH3T3) 0.409% and 4.42% | outcome (HACAT [2]) | outcome (HEK293T)

Cc1ccc(C(=O)C(C)CN2CCCCC2)cc1 (configuration not stated)
active: Potency (W2) 6.01 µM
inactive: Potency (JCK) | Potency (PC49) | Potency (SC27B) | max response (CRL-7250) -2.76% and -2.03% | max response (HEK293) 0.201% | outcome (HaCat [1]) inactive; activator | max response (KB-3-1) 7.56% and -13.6% and 2.39% | max response (NIH3T3) -4.42% | outcome (NIH3T3) | outcome (HACAT [2]) inactive; activator

CC1(C)O[C@@H]2[C@@H](CO[C@@]3(COS(N)(=O)=O)OC(C)(C)O[C@@H]23)O1
inactive: max response (CRL-7250) -9.34% | outcome (HEK293) | outcome (HaCat [1]) | max response (KB-3-1) 12.1% | max response (NIH3T3) -0.846% | outcome (HACAT [2]) | outcome (HEK293T)

NC[C@H]1O[C@H](O[C@H]2[C@H](O[C@@H]3O[C@H](CO)[C@@H](O)[C@H]3O)C(O)[C@H](N)C[C@@H]2N)[C@H](N)[C@@H](O)[C@@H]1O (some centres not stated)
inactive: max response (CRL-7250) -0.227% | max response (HEK293) 0.11% | max response (HaCat [1]) -0.678% | max response (KB-3-1) -2.19% | outcome (NIH3T3)

CC(C)(C)NC(=O)[C@@H]1CN(Cc2cccnc2)CCN1C[C@@H](O)C[C@@H](Cc1ccccc1)C(=O)N[C@H]1c2ccccc2C[C@H]1O
inactive: max response (CRL-7250) -1.33% and -2.61% | max response (HEK293) 3.56% | outcome (HEK293) | max response (HaCat [1]) -2.17% | outcome (HaCat [1]) | max response (KB-3-1) 9.13% | max response (NIH3T3) 1.79% and -2.96% | outcome (HACAT [2]) | outcome (HEK293T)

CN1CCN(C(c2ccccc2)c2ccccc2)CC1
active: Potency (W2) 2.56 µM
inactive: Potency (JCK) | Potency (PAD) | Potency (PC15) | Potency (PC49) | Potency (SC27B) | Potency (TAB109) | Potency (TAB113) | Potency (TAB165) | max response (CRL-7250) 1.17% and 3.11% | max response (HEK293) -9.52% | max response (HaCat [1]) -15.7% | outcome (HaCat [1]) | max response (KB-3-1) -11.4% and 1.83% | max response (NIH3T3) 3.7% | outcome (NIH3T3) | outcome (HACAT [2])

CC(=O)N(O)CCCCCNC(=O)CCC(=O)N(O)CCCCCNC(=O)CCC(=O)N(O)CCCCCN
inactive: Potency (N140) | Potency (P93_24) | Potency (P94_40) | Potency (PAD) | Potency (PC15) | Potency (PC26) | Potency (SC27B) | Potency (TAB109) | Potency (TAB113) | Potency (TAB165) | Potency (W2) | max response (HaCat [1]) -20.9%
active: Potency (JCK) 10 µM | Potency (CRL-7250) 2.99 µM | Potency (HEK293) 52.4 nM and 9.44 µM | Potency (HaCat [1]) 1.32 µM

O=C1OC2(c3ccc(O)cc3Oc3cc(O)ccc32)c2ccccc21
inactive: max response (CRL-7250) -1.47% | max response (HEK293) -1.16% | max response (HaCat [1]) -26.2% | max response (KB-3-1) -10.5% | max response (NIH3T3) -4.38%

Cc1c(N(C)CS(=O)(=O)O)c(=O)n(-c2ccccc2)n1C
inactive: Potency (JCK) | Potency (N140) | Potency (P93_24) | Potency (P94_40) | Potency (PAD) | Potency (PC15) | Potency (PC26) | Potency (PC49) | Potency (SC27B) | Potency (TAB109) | Potency (TAB113) | Potency (TAB165) | Potency (W2) | outcome (CRL-7250) | outcome (HEK293) | outcome (HaCat [1]) | max response (KB-3-1) 16.1% | outcome (NIH3T3) | outcome (HACAT [2]) | outcome (HEK293T)

CCN(CCCCOC(=O)c1ccc(OC)c(OC)c1)C(C)Cc1ccc(OC)cc1 (configuration not stated)
inactive: outcome (CRL-7250) | max response (HEK293) -15.6% | outcome (HaCat [1]) | max response (KB-3-1) -8.65% | max response (NIH3T3) -18.2% | outcome (HACAT [2])
